# Reference: PubChem BioAssay
# Values joined by “and” are separate entries in the source; they are usually repeats but may differ in a detail not shown here. Equal values may be shown once. Inconclusive results are not listed. Active and inactive are the calls of the source.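 The calls were made as follows, unless noted: active = compounds whose cell count with miR-34 switched on is under 0.7 times the count with it off; inactive = the rest.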
# How the values were obtained:
# [1] = Wnt pathway potentiators raising nuclear beta-catenin – imaging, WNT3A-conditioned medium, mouse C2C12, NPC library, primary screen (AID 1117326; in the data active = nuclear beta-catenin stimulation mostly above about 4.2%, no sharp cut-off; inactive = mostly below about 10%; also: reference of the scale not given here); details: stronger effect = higher value
# [2] = stimulators of insulin release from INS-1E, primary screen, cell-based, 5 mM glucose, NPC library (AID 1117329;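 active = compound raises insulin release from rat beta cells at 5 mM glucose, no numeric limit stated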; also: reference of the scale not given here); details: rat INS-1E insulin secretion, at 10 µM, stronger effect = higher value
# [3] = growth inhibition of GSK3B-pretreated HCT116 cells – cell-based, CellTiter-Glo, 0.2 to 20 µM (AID 1117336;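 active = compounds lowering colon cancer cell viability after pretreatment blocking the GSK3B kinase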); details: HCT116 viability after GSK3B inhibitor, at 20 µM, stronger effect = higher value
# [4] = inhibition of endothelial tube formation, primary screen, imaging, VEGF stimulated, CD31 staining, tube area, NPC library (AID 1117340;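 active = compound that reduces growth-factor-driven endothelial tube area in a mixed cell culture, no cutoff stated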); details: VEGF-stimulated ADSC/ECFC co-culture, at 10 µM, stronger effect = higher value
# [5] = GLP1 release stimulators, primary, NCI-H716, NPC library (AID 1117341;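 active = compound raises GLP1 secretion from the human gut endocrine cells, with no numeric limit stated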; also: reference of the scale not given here); details: NCI-H716 cells, at 10 µM, stronger effect = higher value
# [6] = HCT116 colon cancer cell growth inhibition, primary screen, CellTiter-Glo luminescence, NPC library (AID 1117342;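 active = compounds that lower survival of HCT116 colon cancer cells in the luminescence readout, no numeric limit stated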); details: at 20 µM (top of the series)
# [7] = reduced SW480 viability measured with CellTiter-Glo, NPC library, primary (AID 1117343;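 active = compounds that lower viability of the colon cancer cells in the luminescence readout, with no numeric limit stated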); details: CellTiter-Glo luminescence; at 20 µM (top of the series) unless noted
# [8] = NPC library primary testing for decreased DLD-1 cell viability via CellTiter-Glo (AID 1117346;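 active = compounds that lower survival of DLD-1 colon cancer cells in the luminescence readout, no cutoff given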); details: DLD-1 viability, CellTiter-Glo luminescence; at 20 µM (top of the series)
# [9] = viability loss with induced miR-34 in A549 – imaging, A549 dox-inducible miR-34, nuclei and caspase counts, primary screen (AID 1347080); details: A549 miR-34 inducible, Hoechst nuclei count, 48 h
# [10] = target: NAD(+) hydrolase SARM1 (Homo sapiens) (UniProt Q6SZW1); assay: blocking NAD cleavage by SARM1 SAM-TIR – cell lysate, NAD-Glo luminescence (AID 1508614;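 active = compound whose remaining NAD level is above about 45 nM, limit read from the data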;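 also: higher remaining NAD means stronger inhibition of SARM1 NADase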); details: SAM-TIR HEK293T lysate NADase, at 1 µM, stronger effect = higher value
# NAD(+) hydrolase SARM1 (Homo sapiens), sequence (Q6SZW1 whole entry, looked up): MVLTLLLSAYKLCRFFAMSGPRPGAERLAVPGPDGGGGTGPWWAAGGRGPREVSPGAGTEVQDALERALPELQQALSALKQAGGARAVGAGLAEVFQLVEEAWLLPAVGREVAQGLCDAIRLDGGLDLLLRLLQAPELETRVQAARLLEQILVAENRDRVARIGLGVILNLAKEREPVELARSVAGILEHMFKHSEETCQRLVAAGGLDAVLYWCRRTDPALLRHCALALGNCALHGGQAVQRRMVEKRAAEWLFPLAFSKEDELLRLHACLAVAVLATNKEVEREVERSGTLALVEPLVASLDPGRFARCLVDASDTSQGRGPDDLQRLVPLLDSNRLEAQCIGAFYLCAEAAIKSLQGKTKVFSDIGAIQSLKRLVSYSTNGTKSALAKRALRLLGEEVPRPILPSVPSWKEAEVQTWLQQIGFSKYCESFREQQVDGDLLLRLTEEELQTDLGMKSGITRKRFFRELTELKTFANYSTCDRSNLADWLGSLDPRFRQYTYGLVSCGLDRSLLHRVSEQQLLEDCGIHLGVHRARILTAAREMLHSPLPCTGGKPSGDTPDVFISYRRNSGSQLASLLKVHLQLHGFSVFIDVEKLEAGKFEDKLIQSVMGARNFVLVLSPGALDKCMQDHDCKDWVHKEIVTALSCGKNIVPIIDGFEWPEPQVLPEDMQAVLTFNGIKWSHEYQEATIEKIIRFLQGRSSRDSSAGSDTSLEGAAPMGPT
# [11] = compounds altering viability of human ES cells (AID 493140; call rule not given here;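 also: cells exposed to compounds for four days before counting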); details: human embryonic stem cell survival screen; stronger effect = higher value
# [12] = P. berghei load reduction in hepatocytes – cell-based, HepG2, luciferase luminescence, HepG2 viability, primary screen (AID 624349; in the data active = parasite load remaining mostly below about 12%, no sharp cut-off; inactive = mostly above about 10%;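 also: 100% = mean of DMSO negative control wells on the same plate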); details: P. berghei liver stage in HepG2, luciferase luminescence, concentration not given here; parasite load remaining: stronger effect = lower value; viability: measured here: HepG2 viability without parasites
# [13] = MELAS cybrid and Rieske KO viability enhancers – cell-based, MELAS cybrids, Rieske KO mouse fibroblasts, CellTiter-Glo, primary screen (AID 1508586;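 active = mean z-score across replicates of 1.96 or higher in either the MELAS or the Rieske mutant cell line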;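 also: z relative to plate mean and SD of compound and empty wells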); details: low glucose
# [14] = galactose survival enhancers in mitochondrial complex I cybrids – cell-based, galactose medium, ATP luminescence, primary screen (AID 1645843;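 active = z-score of at least 1.8 in each of two replicates, scored against plate mean and spread of sample wells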;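 also: positive z means more ATP and so rescue of galactose-driven cybrid death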); details: complex I mutant cybrid cells, 72 h, stronger effect = higher value
# [15] = target: ATP-dependent translocase ABCB1 (Homo sapiens) (UniProt P08183); assay: P-glycoprotein substrate transport blockade – cell-based (AID 377; in the data active = fluorescence slope change above about 50%); details: MDR1-expressing cells, fluorescent substrate accumulation slope; stronger effect = higher value; concentration not given here
# ATP-dependent translocase ABCB1 (Homo sapiens), sequence (P08183 whole entry, looked up): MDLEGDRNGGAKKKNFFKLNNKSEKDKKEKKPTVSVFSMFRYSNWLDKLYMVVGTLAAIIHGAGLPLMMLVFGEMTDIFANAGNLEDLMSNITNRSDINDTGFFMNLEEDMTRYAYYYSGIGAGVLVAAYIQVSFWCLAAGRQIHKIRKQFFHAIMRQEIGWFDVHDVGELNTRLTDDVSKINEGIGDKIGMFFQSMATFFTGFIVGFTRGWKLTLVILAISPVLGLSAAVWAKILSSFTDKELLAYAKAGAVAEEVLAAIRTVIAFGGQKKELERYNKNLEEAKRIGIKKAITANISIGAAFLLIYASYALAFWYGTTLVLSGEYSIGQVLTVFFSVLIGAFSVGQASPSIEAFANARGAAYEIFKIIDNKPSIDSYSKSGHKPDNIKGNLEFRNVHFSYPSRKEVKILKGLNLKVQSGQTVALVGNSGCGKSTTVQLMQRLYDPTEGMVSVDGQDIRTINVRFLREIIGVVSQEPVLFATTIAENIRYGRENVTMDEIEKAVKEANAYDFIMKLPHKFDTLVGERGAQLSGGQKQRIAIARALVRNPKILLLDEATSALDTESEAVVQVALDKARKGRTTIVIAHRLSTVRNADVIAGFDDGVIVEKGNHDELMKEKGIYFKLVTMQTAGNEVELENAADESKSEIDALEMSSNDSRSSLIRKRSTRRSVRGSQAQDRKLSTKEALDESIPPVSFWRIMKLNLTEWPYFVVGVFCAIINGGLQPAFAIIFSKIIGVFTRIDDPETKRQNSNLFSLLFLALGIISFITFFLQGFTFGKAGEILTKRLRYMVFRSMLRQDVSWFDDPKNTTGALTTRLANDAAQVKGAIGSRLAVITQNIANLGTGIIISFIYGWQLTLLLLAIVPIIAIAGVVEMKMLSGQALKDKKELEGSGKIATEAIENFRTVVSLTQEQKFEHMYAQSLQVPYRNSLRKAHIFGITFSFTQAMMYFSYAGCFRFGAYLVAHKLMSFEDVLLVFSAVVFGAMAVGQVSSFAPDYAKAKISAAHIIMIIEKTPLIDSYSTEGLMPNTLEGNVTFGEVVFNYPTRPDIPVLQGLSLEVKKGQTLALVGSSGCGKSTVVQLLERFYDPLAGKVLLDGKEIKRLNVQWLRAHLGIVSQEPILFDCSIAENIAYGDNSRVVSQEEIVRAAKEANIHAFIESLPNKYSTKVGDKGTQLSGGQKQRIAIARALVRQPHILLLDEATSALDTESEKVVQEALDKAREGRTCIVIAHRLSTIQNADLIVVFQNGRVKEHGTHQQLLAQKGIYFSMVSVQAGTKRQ
# [16] = compounds altering circadian rhythm period length – cell-based, LOPAC library, luminescence reporter (AID 2774; call rule not given here;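 also: values are relative to mean of DMSO wells on each plate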); details: circadian reporter cells, at 7 µM, actives lie on both sides
# [17] = stronger effect = lower value, cell number ratio, induced over uninduced
# [18] = measured here: relative caspase fold change +Dox/-Dox
# [19] = measured here: total cells with miR-34 induction, stronger effect = lower value
# [20] = measured here: total cells without miR-34 induction
# [21] = MELAS cybrid survival, CellTiter-Glo 48 h, stronger effect = higher value
# [22] = Rieske KO mouse fibroblast survival, CellTiter-Glo 72 h
structure (smiles),measurement,setting,value
O=C1CC[C@@H](C(=O)O)N1,nuclear beta-catenin stimulation,[1]; at 10 µM,2.4% (inactive)
same,nuclear beta-catenin stimulation,"[1]; stimulation, at 2 µM",0.7%
same,insulin secretion stimulation,[2],-1.4% (inactive)
same,viability decrease,[3],-1.95% (inactive)
same,tube area decrease,[4],9.1% (inactive)
same,GLP1 secretion stimulation,[5],-0.7% (inactive)
same,inhibition of viability,[6],11.4% (inactive)
same,viability decrease (inhibition),[7],17.1% (inactive)
same,viability decrease (inhibition),[8],6.75% (inactive)
same,fold change,[9]; [17],0.878 (inactive)
same,fold change,[9]; [18],0.936
same,cell count,[9]; [19],8600
same,cell count,[9]; [20],9800
same,remaining NAD,[10],10 nM (inactive)
CCC(C)(CN(C)C)OC(=O)c1ccccc1 (stereo not given),survival,[11],26.8 (inactive)
same,parasite load remaining,[12],38.1% (inactive) and 188% (inactive)
same,viability,[12],56.2% and 90.3%
same,nuclear beta-catenin stimulation,[1]; at 10 µM,-2.1% (inactive)
same,nuclear beta-catenin stimulation,"[1]; stimulation, at 2 µM",-1.6%
same,insulin secretion stimulation,[2],3% (inactive)
same,viability decrease,[3],-25.9% (inactive)
same,tube area decrease,[4],-3.6% (inactive)
same,GLP1 secretion stimulation,[5],-1.9% (inactive)
same,inhibition of viability,[6],-6.83% (inactive)
same,viability decrease (inhibition),[7],7.2% (inactive)
same,viability decrease (inhibition),[8],-17.6% (inactive)
same,fold change,[9]; [17],0.964 (inactive)
same,fold change,[9]; [18],0.9
same,cell count,[9]; [19],8680
same,cell count,[9]; [20],9000
same,z-score,[13]; [21],0.476 (inactive)
same,z-score,[13]; [22],-0.277
COc1ccccc1Oc1c(NS(=O)(=O)c2ccc(C(C)(C)C)cc2)nc(-c2ncccn2)nc1OCCO,parasite load remaining,[12],23% (inactive)
same,viability,[12],71%
same,nuclear beta-catenin stimulation,[1]; at 10 µM,-2.1% (inactive)
same,nuclear beta-catenin stimulation,"[1]; stimulation, at 2 µM",0.8%
same,insulin secretion stimulation,[2],7% (inactive)
same,viability decrease,[3],-5.8% (inactive)
same,tube area decrease,[4],4.9% (inactive)
same,GLP1 secretion stimulation,[5],0.2% (inactive)
same,inhibition of viability,[6],12.9% (inactive)
same,viability decrease (inhibition),[7],81.4% (active)
same,viability decrease (inhibition),[8],16.8% (inactive)
same,fold change,[9]; [17],0.921 (inactive) and 0.93 (inactive) and 0.843 (inactive)
same,fold change,[9]; [18],1.38 and 0.578 and 1.32
same,cell count,[9]; [19],8280 and 8370 and 9010
same,cell count,[9]; [20],8980 and 9000 and 10700
same,z-score,[14],0.365 (inactive)
OC(CCCN1CCCCC1)(c1ccccc1)c1ccccc1,fluorescence slope change,[15],71.6% (active)
same,survival,[11],12.2 (inactive)
same,parasite load remaining,[12],29.2% (inactive) and 89.1% (inactive)
same,viability,[12],45.7% and 89.8%
same,nuclear beta-catenin stimulation,[1]; at 10 µM,-0.9% (inactive)
same,nuclear beta-catenin stimulation,"[1]; stimulation, at 2 µM",-0.2%
same,insulin secretion stimulation,[2],22% (active)
same,viability decrease,[3],-9.5% (inactive)
same,tube area decrease,[4],3.9% (inactive)
same,GLP1 secretion stimulation,[5],-3.3% (inactive)
same,inhibition of viability,[6],6.1% (inactive)
same,viability decrease (inhibition),[7],12% (inactive)
same,viability decrease (inhibition),[8],-3.8% (inactive)
same,fold change,[9]; [17],0.908 (inactive) and 0.916 (inactive)
same,fold change,[9]; [18],1.32 and 0.648
same,cell count,[9]; [19],8770 and 8200
same,cell count,[9]; [20],9660 and 8950
same,z-score,[13]; [21],-0.227 (inactive) and -0.211 (inactive)
same,z-score,[13]; [22],-0.167 and -0.027
CC(C)NC[C@@H](O)COc1ccc(CC(N)=O)cc1,period change,[16],0.075 h (inactive)
same,survival,[11],2.17 (inactive)
same,parasite load remaining,[12],88.2% (inactive)
same,viability,[12],111%
same,nuclear beta-catenin stimulation,[1]; at 10 µM,0.1% (inactive)
same,nuclear beta-catenin stimulation,"[1]; stimulation, at 2 µM",1.2%
same,insulin secretion stimulation,[2],-1.9% (inactive)
same,viability decrease,[3],-4.35% (inactive)
same,tube area decrease,[4],-23.3% (inactive)
same,GLP1 secretion stimulation,[5],3.3% (inactive)
same,inhibition of viability,[6],1.1% (inactive)
same,viability decrease (inhibition),[7],11.3% (inactive)
same,viability decrease (inhibition),[8],-7% (inactive)
same,fold change,[9]; [17],0.872 (inactive)
same,fold change,[9]; [18],1.15
same,cell count,[9]; [19],9650
same,cell count,[9]; [20],11100
same,z-score,[13]; [21],0.458 (inactive)
same,z-score,[13]; [22],-0.0401
CN(Cc1ccc(C(C)(C)C)cc1)Cc1cccc2ccccc12,parasite load remaining,[12],43.3% (inactive)
same,viability,[12],140%
same,nuclear beta-catenin stimulation,[1]; at 10 µM,-1.4% (inactive)
same,nuclear beta-catenin stimulation,"[1]; stimulation, at 2 µM",-0.7%
same,insulin secretion stimulation,[2],-1% (inactive)
same,viability decrease,[3],37.6% (inactive)
same,tube area decrease,[4],7.1% (inactive)
same,GLP1 secretion stimulation,[5],-4% (inactive)
same,inhibition of viability,[6],50.7% (active)
same,viability decrease (inhibition),[7],62.7% (active)
same,viability decrease (inhibition),[8],37.8% (inactive)
same,fold change,[9]; [17],0.848 (inactive) and 0.895 (inactive)
same,fold change,[9]; [18],0.76 and 0.344
same,cell count,[9]; [19],7540 and 9920
same,cell count,[9]; [20],8900 and 11100
same,z-score,[13]; [21],-0.284 (inactive) and -0.0947 (inactive) and -0.415 (inactive)
same,z-score,[13]; [22],-0.307 and 0.166 and -0.508
same,z-score,[14],-1.71 (inactive)
CN1CCN(CCCN2c3ccccc3Sc3ccc(S(=O)(=O)N(C)C)cc32)CC1,fluorescence slope change,[15],52.4% (active)
same,survival,[11],4.08 (inactive)
same,parasite load remaining,[12],35.2% (inactive) and 94.1% (inactive)
same,viability,[12],47.9% and 85.3%
same,nuclear beta-catenin stimulation,[1]; at 10 µM,33.2% (inactive)
same,nuclear beta-catenin stimulation,"[1]; stimulation, at 2 µM",0.3%
same,insulin secretion stimulation,[2],12.3% (inactive)
same,viability decrease,[3],99.5% (active)
same,tube area decrease,[4],108% (active)
same,GLP1 secretion stimulation,[5],-2.9% (inactive)
same,inhibition of viability,[6],99.9% (active)
same,viability decrease (inhibition),[7],103% (active)
same,viability decrease (inhibition),[8],95% (active)
same,fold change,[9]; [17],0.928 (inactive)
same,fold change,[9]; [18],1.43
same,cell count,[9]; [19],7890
same,cell count,[9]; [20],8500
same,z-score,[13]; [21],0.365 (inactive)
same,z-score,[13]; [22],0.522
CCc1cccc(CC)c1NC(=O)CN(CC(=O)O)CC(=O)O,fluorescence slope change,[15],-10% (inactive)
same,survival,[11],10.9 (inactive)
same,parasite load remaining,[12],77.8% (inactive) and 89.7% (inactive)
same,viability,[12],111% and 80.2%
same,nuclear beta-catenin stimulation,[1]; at 10 µM,-0.2% (inactive)
same,nuclear beta-catenin stimulation,"[1]; stimulation, at 2 µM",0.2%
same,insulin secretion stimulation,[2],-1.7% (inactive)
same,viability decrease,[3],-8.7% (inactive)
same,tube area decrease,[4],7.4% (inactive)
same,GLP1 secretion stimulation,[5],-0.1% (inactive)
same,inhibition of viability,[6],12% (inactive)
same,viability decrease (inhibition),[7],39.7% (inactive)
same,viability decrease (inhibition),[8],1.77% (inactive)
same,fold change,[9]; [17],0.877 (inactive)
same,fold change,[9]; [18],1.63
same,cell count,[9]; [19],9160
same,cell count,[9]; [20],10400
same,z-score,[13]; [21],0.304 (inactive)
same,z-score,[13]; [22],0.0436
O=C(O)c1ccc[n+]([O-])c1,nuclear beta-catenin stimulation,[1]; at 10 µM,-0.8% (inactive)
same,nuclear beta-catenin stimulation,"[1]; stimulation, at 2 µM",2%
same,insulin secretion stimulation,[2],-0.6% (inactive)
same,viability decrease,[3],-4.35% (inactive)
same,tube area decrease,[4],11.3% (active)
same,GLP1 secretion stimulation,[5],0% (inactive)
same,inhibition of viability,[6],-1.7% (inactive)
same,viability decrease (inhibition),[7],14.2% (inactive)
same,viability decrease (inhibition),[8],-2.85% (inactive)
same,fold change,[9]; [17],0.936 (inactive)
same,fold change,[9]; [18],0.969
same,cell count,[9]; [19],8660
same,cell count,[9]; [20],9250
same,remaining NAD,[10],10 nM (inactive)
CN1CCCN(C(c2ccccc2)c2ccc(Cl)cc2)CC1 (stereo not given),fluorescence slope change,[15],122% (active)
same,survival,[11],4.08 (inactive)
same,parasite load remaining,[12],48.8% (inactive) and 98.3% (inactive)
same,viability,[12],42.5% and 88%
same,nuclear beta-catenin stimulation,[1]; at 10 µM,3.7% (inactive)
same,nuclear beta-catenin stimulation,"[1]; stimulation, at 2 µM",1.3%
same,insulin secretion stimulation,[2],2.9% (active)
same,viability decrease,[3],96% (active)
same,tube area decrease,[4],38.7% (inactive)
same,GLP1 secretion stimulation,[5],13.9% (inactive)
same,inhibition of viability,[6],96.5% (active)
same,viability decrease (inhibition),[7],122% (active)
same,viability decrease (inhibition),[8],71% (active)
same,fold change,[9]; [17],0.886 (inactive)
same,fold change,[9]; [18],1.48
same,cell count,[9]; [19],7610
same,cell count,[9]; [20],8580
same,z-score,[13]; [21],-0.68 (inactive)
same,z-score,[13]; [22],0.377
